Data taken from PubChem BioAssay (Tox21).
Records with an inconclusive call do not appear. The source made the active and inactive calls. Unless noted, calls follow the shape of the dose curve; as a rule, active = well fitted curve in the direction sought with a large enough effect in the repeat runs; inconclusive = weak or mixed curves; inactive = no such curve, though single readings can be large; an effect the other way counts as inactive or inconclusive.

Tests used:
[1] = qHTS assay to identify small molecule agonists of the peroxisome proliferator-activated receptor delta (PPARd) signaling pathway - cell viability counter screen (AID 743211); also: nearly all actives have a fitted effect of over 55% in size; also: potency is read from the fitted curve at half-maximal effect
Procedure, shortened: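 PPARd-bla HEK293H cells (UAS-beta-lactamase reporter) were treated with compounds for 17 h at 37 C. Viability was then read in the same wells by CellTiter-Glo luminescence after 30 min at room temperature.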

[2] = target: Peroxisome proliferator-activated receptor delta (Homo sapiens) (UniProt Q03181); assay: qHTS assay to identify small molecule agonists of the peroxisome proliferator-activated receptor delta (PPARd) signaling pathway (AID 743212; calls by dose curve)
Procedure, shortened: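 Read-out: beta-lactamase FRET fluorescence after 2 h room-temperature incubation with LiveBLAzer B/G substrate. Cells were HEK293H carrying a UAS-bla reporter for PPARd, treated at 37 C with DMSO-dissolved compounds.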

[3] = qHTS assay to identify small molecule antagonists of the peroxisome proliferator-activated receptor delta (PPARd) signaling pathway - cell viability counter screen (AID 743213); also: nearly all actives have a fitted effect of over 50% in size
Procedure, shortened: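 CellTiter-Glo was added to PPARd-bla HEK293H wells following 17 h compound treatment in the presence of 300 nM L165041. Luminescence was recorded after 30 min at room temperature.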

[4] = target: Peroxisome proliferator-activated receptor delta (Homo sapiens) (UniProt Q03181); assay: qHTS assay to identify small molecule antagonists of the peroxisome proliferator-activated receptor delta (PPARd) signaling pathway (AID 743215; active = well fitted inhibition curve with a large enough effect in the signal ratio in the repeat runs, not every such curve was filed as active; the % refers to the signal ratio;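 also: cells stimulated with agonist L165041 at 300 nM final during compound exposure; series mostly up to about 62 µM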)
Procedure, shortened: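 Plated HEK293H PPARd-bla cells rested 5 h at 37 C and 5% CO2. Compound, then agonist L165041 at 300 nM final, was added; 17 h at 37 C followed. Substrate loading, 2 h room temperature, fluorescence measured.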

[5] = target: Bile acid receptor (Homo sapiens) (UniProt Q96RI1); assay: qHTS assay to identify small molecule antagonists of the farnesoid-X-receptor (FXR) signaling pathway (AID 743217; active = well fitted inhibition curve with a large enough effect in the signal ratio in the repeat runs, not every such curve was filed as active; the % refers to the signal ratio)
Procedure, shortened: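 Screen of the Tox21 10K library in quantitative HTS format using FXR-UAS-bla HEK 293T reporter cells. Agonist chenodeoxycholic acid, 50 uM final, added with compounds; 16 h incubation at 37 °C; beta-lactamase FRET fluorescence measured.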

[6] = qHTS assay to identify small molecule antagonists of the farnesoid-X-receptor (FXR) signaling pathway - cell viability counter screen (AID 743221; active = well fitted cell-killing curve with a large enough effect in the repeat runs, not every such curve was filed as active; also: nearly all actives have a fitted effect of over 50% in size)
Procedure, shortened: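 FXR-UAS-bla HEK 293T cells were treated with test compounds plus chenodeoxycholic acid (50 uM final) for 16 h at 37 C. Cell viability in the same wells was then read as CellTiter-Glo luminescence after 30 min at room temperature.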

[7] = target: Vitamin D3 receptor (Homo sapiens) (UniProt P11473); assay: qHTS assay to identify small molecule agonists of the vitamin D receptor (VDR) signaling pathway (AID 743222; calls by dose curve)
Procedure, shortened: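 Fluorescence from cleaved LiveBLAzer B/G FRET substrate served as readout. VDR-bla cells had been treated 16 h at 37C with test compounds in DMSO, following a 4 h settling period, and substrate was loaded for 2 h at RT.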

[8] = target: Vitamin D3 receptor (Homo sapiens) (UniProt P11473); assay: qHTS assay to identify small molecule antagonists of the vitamin D receptor (VDR) signaling pathway (AID 743223; active = well fitted inhibition curve with a large enough effect in the signal ratio in the repeat runs, not every such curve was filed as active; the % refers to the signal ratio)
Procedure, shortened: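 VDR-bla cells were plated, incubated 4 h at 37C, then given compound and 1alpha,25-dihydroxyvitamin D3 (3 nM final). After 16 h at 37C, LiveBLAzer B/G FRET substrate was added for 2 h at room temperature and fluorescence read.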

[9] = target: Bile acid receptor (Homo sapiens) (UniProt Q96RI1); assay: qHTS assay to identify small molecule agonists of the farnesoid-X-receptor (FXR) signaling pathway (AID 743220; active = well fitted activation curve with a large enough effect in the signal ratio in the repeat runs, not every such curve was filed as active; the % refers to the signal ratio)
Procedure, shortened: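 FXR-UAS-bla HEK 293T cells carrying a UAS-driven beta-lactamase reporter were plated for 5 h at 37C/5% CO2, then exposed to DMSO-dissolved Tox21 10K compounds for 16 h at 37C. A LiveBLAzer B/G FRET substrate was loaded for 2 h at room temperature before fluorescence reading.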

[10] = qHTS assay to identify small molecule agonists of the farnesoid-X-receptor (FXR) signaling pathway - cell viability counter screen (AID 743218); also: nearly all actives have a fitted effect of over 45% in size
Procedure, shortened: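 Viability of FXR-bla HEK 293T cells is measured by ATP-based CellTiter-Glo luminescence following 16 h compound treatment at 37 C and a prior 2 h room-temperature beta-lactamase substrate step.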
% is scaled to controls: 0 for no effect and ±100 for the full control effect.

Peroxisome proliferator-activated receptor delta (Homo sapiens), sequence (Q03181 whole entry, looked up): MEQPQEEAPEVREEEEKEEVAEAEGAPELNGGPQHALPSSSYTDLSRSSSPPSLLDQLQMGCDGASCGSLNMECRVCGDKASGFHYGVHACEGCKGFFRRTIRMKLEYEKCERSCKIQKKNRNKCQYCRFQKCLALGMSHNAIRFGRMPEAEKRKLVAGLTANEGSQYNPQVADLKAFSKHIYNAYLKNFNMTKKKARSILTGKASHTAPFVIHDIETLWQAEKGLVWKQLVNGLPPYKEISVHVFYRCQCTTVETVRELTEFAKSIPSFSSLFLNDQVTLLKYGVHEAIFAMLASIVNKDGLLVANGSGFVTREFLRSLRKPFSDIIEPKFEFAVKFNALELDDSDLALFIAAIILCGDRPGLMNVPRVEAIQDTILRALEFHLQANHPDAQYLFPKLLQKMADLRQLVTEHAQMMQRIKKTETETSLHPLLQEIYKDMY
Bile acid receptor (Homo sapiens), sequence (Q96RI1 whole entry, looked up): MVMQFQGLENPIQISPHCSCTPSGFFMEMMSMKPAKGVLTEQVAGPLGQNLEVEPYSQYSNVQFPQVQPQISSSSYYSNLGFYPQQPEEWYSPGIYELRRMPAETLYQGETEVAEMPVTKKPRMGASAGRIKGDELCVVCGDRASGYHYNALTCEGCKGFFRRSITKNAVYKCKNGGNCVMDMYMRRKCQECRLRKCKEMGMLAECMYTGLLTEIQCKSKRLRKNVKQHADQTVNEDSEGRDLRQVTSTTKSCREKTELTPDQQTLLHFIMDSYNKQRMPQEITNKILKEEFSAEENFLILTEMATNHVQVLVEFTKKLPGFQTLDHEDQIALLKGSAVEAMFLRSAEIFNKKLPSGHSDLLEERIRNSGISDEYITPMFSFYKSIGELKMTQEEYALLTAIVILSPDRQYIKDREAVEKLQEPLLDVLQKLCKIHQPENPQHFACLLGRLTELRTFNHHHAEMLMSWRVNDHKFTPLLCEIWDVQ
Vitamin D3 receptor (Homo sapiens), sequence (P11473 whole entry, looked up): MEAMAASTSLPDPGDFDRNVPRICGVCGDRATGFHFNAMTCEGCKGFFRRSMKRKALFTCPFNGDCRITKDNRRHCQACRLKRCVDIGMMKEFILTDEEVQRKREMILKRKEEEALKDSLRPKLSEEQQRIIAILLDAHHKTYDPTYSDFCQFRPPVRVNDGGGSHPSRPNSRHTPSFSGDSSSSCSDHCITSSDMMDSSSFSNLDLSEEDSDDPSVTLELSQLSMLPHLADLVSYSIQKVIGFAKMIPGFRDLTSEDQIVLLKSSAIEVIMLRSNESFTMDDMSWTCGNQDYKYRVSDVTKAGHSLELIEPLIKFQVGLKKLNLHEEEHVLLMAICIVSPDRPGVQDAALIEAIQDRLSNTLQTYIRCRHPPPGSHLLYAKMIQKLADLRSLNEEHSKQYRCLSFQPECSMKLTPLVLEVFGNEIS

CC1C(=O)C[C@]2(C(C)C)C[C@H]12 (some centres undefined)
inactive: Potency [1] | outcome [2] | Potency [3] | Potency [4] | Potency [5] | Potency [6] | outcome [7] | outcome [8]

NNC(=O)c1cccnc1
inactive: Potency [1] | outcome [2] | Potency [3] | Potency [4] | Potency [5] | outcome [9] | outcome [7] | outcome [8]

ClC=C(Cl)Cl
inactive: Potency [1] | outcome [2] | Potency [3] | Potency [4] | Potency [5] | outcome [9] | Potency [6]

CC(Cl)C(C)Cl (centres undefined)
inactive: Potency [1] | outcome [2] | Potency [3] | Potency [4] | Potency [5] | Potency [10] | outcome [9] | Potency [6]

O=S(=O)(O)C(F)(F)C(F)(F)C(F)(F)C(F)(F)F
inactive: Potency [1]

CC(C)(Cl)[N+](=O)[O-]
inactive: Potency [1] | outcome [2] | Potency [3] | Potency [4] | Potency [5] | Potency [10] | outcome [9] | Potency [6] | outcome [7] | outcome [8]

COCCOCCO
inactive: Potency [1] | outcome [2]

CC1Sc2c(C(=O)O)c(=O)c3cc(F)c(N4CCNCC4)cc3n21 (centres undefined)
inactive: Potency [1] | outcome [2] | Potency [3] | Potency [4] | Potency [5] | Potency [10] | outcome [9] | Potency [6] | outcome [7]

CCOP(=S)(OCC)SCSCC
inactive: Potency [1] | outcome [2] | Potency [3] | Potency [4] | Potency [5] | Potency [10] | Potency [6] | outcome [7]

CC(C)N(CCC(C(N)=O)(c1ccccc1)c1ccccn1)C(C)C (centres undefined)
inactive: Potency [1] | outcome [2] | Potency [3] | Potency [4] | Potency [10] | Potency [6] | outcome [7] | outcome [8]

C[N+](C)(C)CCCl
inactive: Potency [1] | outcome [2] | Potency [3] | Potency [4] | Potency [10] | Potency [6] | outcome [8]

COC(=O)C(C)N(C(=O)Cc1ccccc1)c1c(C)cccc1C (centres undefined)
inactive: Potency [1] | outcome [2] | Potency [3] | Potency [4] | Potency [10] | Potency [6] | outcome [8]

O=C(Nc1ccccc1)Nc1cnns1
inactive: Potency [1] | outcome [2] | Potency [3] | Potency [4] | Potency [5] | outcome [7]

N#CCc1ccccc1
inactive: Potency [1] | outcome [2] | Potency [3] | Potency [4] | Potency [10] | outcome [7] | outcome [8]

C=CC(=O)OC(C)(C)C
inactive: Potency [1] | outcome [2] | Potency [3] | Potency [4] | Potency [10] | Potency [6] | outcome [7]

ClCc1ccccc1
inactive: Potency [1] | outcome [2] | Potency [3] | Potency [4] | Potency [10] | Potency [6] | outcome [7] | outcome [8]

CC1(C)CCC(Cc2ccc(Cl)cc2)C1(O)Cn1cncn1 (centres undefined)
inactive: Potency [1] | outcome [2] | Potency [3] | Potency [4] | Potency [5] | outcome [7] | outcome [8]

CC(=O)c1cc2c(cc1C)C(C)(C)C(C)CC2(C)C (centres undefined)
inactive: Potency [1] | outcome [2] | Potency [3] | Potency [4] | Potency [10] | outcome [9] | Potency [6] | outcome [8]

OC(c1ccc(Cl)cc1)(c1ccc(Cl)cc1)c1cccnc1
active: Potency [1] 54.9 µM
inactive: outcome [2] | Potency [3] | Potency [4] | Potency [10] | outcome [9] | Potency [6] | outcome [7] | outcome [8]

NCC(CC(=O)O)c1ccc(Cl)cc1 (centres undefined)
inactive: activity change, negative = cytotoxicity [1] -0.324% [at 0.55 µM] | activation [2] 1.99% [at 0.55 µM] | viability change, negative = cytotoxic [3] -11.6% [at 0.575 µM] | ratio activity, negative = inhibition [4] -0.236% [at 0.575 µM] | viability change, negative = cytotoxic [10] 0.276% [at 0.55 µM] | activity change, negative = cytotoxicity [6] 3.53% [at 0.55 µM]

COC(=O)C(Br)CBr (centres undefined)
inactive: Potency [1] | outcome [2] | Potency [3] | Potency [4] | Potency [10] | Potency [6] | outcome [7] | outcome [8]

CCCCCCCCCC(=O)O[C@H]1CC[C@H]2[C@@H]3CCC4=CC(=O)CC[C@@H]4[C@H]3CC[C@]12C
inactive: Potency [1] | outcome [2] | Potency [3] | Potency [4] | Potency [5] | Potency [6] | outcome [8]

CCN(C)N=O
inactive: Potency [1] | outcome [2] | Potency [3] | Potency [4] | Potency [10] | Potency [6] | outcome [7] | outcome [8]

C[C@]12CC[C@H]3[C@@H](CCC4=CC(=O)CC[C@@H]43)[C@@H]1CC[C@@H]2OC(=O)CCC1CCCCC1
inactive: Potency [1] | outcome [2] | Potency [3] | Potency [4] | Potency [10] | outcome [7] | outcome [8]

c1ccc(CN2CCNCC2)cc1
inactive: Potency [1] | outcome [2] | Potency [3] | Potency [4] | Potency [10] | Potency [6] | outcome [7] | outcome [8]

CC(=O)NC1CCSC1=O (centres undefined)
inactive: Potency [1] | outcome [2] | Potency [3] | Potency [4] | Potency [10] | Potency [6] | outcome [7] | outcome [8]

COC(=O)C(Cl)C(=O)OC
inactive: Potency [1] | outcome [2] | Potency [3] | Potency [4] | Potency [6]

Cc1cc(=O)[nH]o1
inactive: Potency [1] | outcome [2] | Potency [3] | Potency [4] | Potency [6]

Oc1ccc(Cl)c(Cl)c1Cl
inactive: Potency [1] | outcome [2] | Potency [3] | Potency [4] | Potency [10] | outcome [9] | Potency [6] | outcome [7] | outcome [8]

C=CC(=O)OCC(C)C
inactive: Potency [1] | outcome [2] | Potency [3] | Potency [4] | Potency [10] | Potency [6] | outcome [7] | outcome [8]
